Abeta rescue: qHTS for compounds that reverse cellular toxicity of Amyloid beta (A-beta) peptide in yeast: Primary Screen. yeast expressing A-beta42, growth rescue, OD600, 48 h; response scale: 0% DMSO, 100% iron-clioquinol control. Potency, µM (doses to about 46.1 µM), hits mostly activators. actives 0.063% (n = 410,000). AID 1347071, 2019; further: nearly all actives have a fitted effect of over 55% in size
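Yeast A-beta toxicity model in growth medium with pinned compounds, 48 h at 30 C; growth read as absorbance at 600 nm. Normalized to FeCl3/clioquinol equimolar mix (positive) and DMSO (negative).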
aSyn rescue: qHTS of alpha-syn Inhibitors. Yeast expressing alpha-synuclein, growth rescue, BacTiter-Glo, 24 h. Potency, µM (highest dose often 46.1 µM), without a hit: at the highest dose growth rescue (activation), hits mostly activators. actives 0.14% (n = 370,000). AID 652106, 2013; further: % of control where 0% means no effect; nearly all actives have a fitted effect of over 65% in size
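Screening used galactose-induced yeast with toxic alpha-synuclein levels, exposed to compound for 24 hr at 30 deg C. Cell growth, read with BacTiter-Glo luminescence, gave the measured signal.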
TDP-43 yeast inh: qHTS of TDP-43 Inhibitors | TDP-43 expressing yeast growth rescue, BacTiter-Glo, 24 h | Potency, µM (highest dose often 46.1 µM), inactives show top-dose growth rescue (activation), hits mostly activators | actives 1.8% (n = 410,000) | AID 652104, 2013; further: % of control where 0% means no effect; nearly all actives have a fitted effect of over 50% in size
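Growth rescue of TDP-43-toxic yeast measured as ATP luminescence (BacTiter-Glo). Cells grown to mid-log in raffinose, induced in galactose at OD600=0.02, exposed to compound 24 hr at 30 deg C.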
Mito fusion act: qHTS Assay for Small Molecule Inhibitors of Mitochondrial Division or Activators of Mitochondrial Fusion | S. cerevisiae fusion-defective mutant growth rescue, CellTiterGlo 48 h | Potency, µM (highest dose often 46.1 µM), for inactives: at the highest dose growth rescue (activation), most hits filed as activators | actives 0.23% (n = 320,000); further: % of control where 0% means no effect; nearly all actives have a fitted effect of over 45% in size
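Growth-rescue viability read-out: after 48 h at the non-permissive 37C in glycerol/ethanol YPEG, yeast mitochondrial fusion mutants are measured by CellTiterGlo luminescence; compounds (23 nl pinned per well) restoring growth score as division inhibitors or fusion activators.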
FUS suppressor: qHTS for Suppressors of FUS Proteinopathy: Primary screen using FUS-linked yeast assay; S. cerevisiae FUS-expressing, growth rescue, OD600, 24 h; Potency, µM (titrated, usually from 76.6 µM), usual class: activators; actives 0.24% (n = 390,000);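 further: plate controls were DMSO vehicle for no effect and reference control for full effect; nearly all actives have a fitted effect of over 55% in size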
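Restored growth of FUS-toxic S. cerevisiae, read as 600 nm absorbance after 24 h at 30C in galactose medium (starting OD 0.005). Controls CP55940 and DMSO.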
Starred values were filed as active, the others as inactive; i = inactive; u = inconclusive; x = no result shown; [ ] = dose if it differs, or a comment. Hits are enriched below; roughly 2.2% of the tested compounds scored in any of these assays. The call rests on the fitted dose curve; in most records, active means well fitted curve in the direction sought with a large enough effect; inconclusive means small, poorly fitted or top-dose-only effect, or another doubt; inactive means no such curve, though single readings can be large; an effect the other way counts as inactive or inconclusive. Potency means the concentration at half of the fitted maximal effect.

SMILES	Abeta rescue	aSyn rescue	TDP-43 yeast inh	Mito fusion act	FUS suppressor
CN(CC1COc2ccccc2O1)C(=O)CSc1ncnc2sccc12 (stereo not given)	i	10.4%[1.84 µM]	17.8µM*	7.5%	u
CC(C)c1nn2c(=O)cc(COC(=O)c3ccccc3NC(=O)COc3ccccc3)nc2s1	i	x	21.9%	x	i
CCOc1ccc(-c2cc(-c3nc(-c4cc(OC)c(OC)c(OC)c4)no3)[nH]n2)cc1Cl	i	x	15.2%	x	i
CCOC(=O)c1cc(=O)c2ccc(OCC(=O)Nc3ccccc3)cc2o1	i	15.1%	-8.6%	4.8%	i
O=C(Nc1nc(-c2ccccc2)cs1)C1COc2ccccc2O1 (stereo not given)	i	-12.2%	11.2µM*	2.7%	i
CCCNC(=O)C1(C)CCN(C(=O)c2ccc(C)c(F)c2)C1 (stereo not given)	i	0.1%	17.1%	x	i
Cc1ccccc1CSc1nc2cccnc2n1Cc1ccc(C(=O)NC2CC2)cc1	i	x	18.3%	x	i
O=C(Nc1ccc(N2CCOCC2)cc1Cl)C1CCN(C(=O)OCc2ccccc2)CC1	10µM*	-0.2%	0.0%	-4.3%	i
CCCC(=O)NC1=C(Cl)C(=O)c2ccccc2C1=O	i	-82.9%	-90.7%	x	x
O=C(c1ccccc1Br)N1CCc2c([nH]c3ccccc23)C1	i	u	17.8µM*	21.1%	i
CC1(OC(=O)c2ccco2)C(=O)C=C2C=C(C3CC3)OC=C2C1=O (stereo not given)	i	-12.3%	11.2µM*	x	i
O=c1c(Cl)c(Cl)cnn1Cc1nnc(-c2ccccc2Br)o1	i	5.2%	12.6µM*	-0.4%	i
Cc1nnc2sc(-c3ccncc3)nn12	i	13.2%	8.4%	0.5%	i
CC1=C(c2ccc(C(C)C)cc2)S(=O)(=O)NC1=NCc1ccccc1Br	i	x	-1.2%	x	i
CCOC(=O)c1cc(-c2ccccc2)n(CCC(=O)NCCc2cccc(C)c2)c1C	i	x	u	x	u
COc1ccc(C(=O)NC(=S)Nc2ccccc2N2CCCCC2)cc1[N+](=O)[O-]	u	-0.8%	15.8µM*	15.4%	u
COc1ccc(C(=O)NCC(=O)N/N=C/c2cn(C)c3ccccc23)cc1OC	i	-3.8%	2.2%	2.2%	i
c1ccc(-c2cc3ccccc3[nH]2)cc1	i	-16.1%	11.2µM*	-7.1%	i
O=C(Nc1nc(-c2ccco2)cs1)c1ccccc1	i	-51.0%	12.6µM*	9.5%	i
COC(=O)c1cc(S(=O)(=O)N2CCN(Cc3ccccc3)CC2)c[nH]1	i	2.1%	-9.1%	u	i
Cc1cccc(OC(=O)CSc2nnc(CNC(=O)c3ccccc3)o2)c1C	i	x	15.9%[9.22 µM]	x	i
CCn1nc(C(=O)Nc2ccccc2C)c(Cl)c1Cl	i	-7.7%	29.0%	-2.9%	i
CC[C@@]12C(=O)N(c3cccc(F)c3)C(=O)N1[C@H](c1cccc(C)c1)[C@@H]1C(=O)N(Cc3ccccc3)C(=O)[C@@H]12	i	1.7%	-1.2%	2.1%	31.6µM*
COc1cccc(-c2nc(SCC(=O)Nc3ccc4c(c3)OCCO4)c(-c3ccc(C)cc3)[nH]2)c1	i	x	20µM*	x	u
CCCN(CCC)C(=S)NC(=O)c1ccc(-c2ccccc2)cc1	i	-12.0%	14.1µM*	11.0%	i
Cc1cc(C(=O)N/N=C/c2ccc(OCc3ccccc3)cc2)c(C)o1	u	1.7%	12.6µM*	0.4%	i
Cc1cc(Cl)cc(Cl)c1OCC(=O)NCc1ccco1	i	5.5%	14.1µM*	-6.4%	i
Cc1ccccc1OCC(=O)NCC(=O)OCc1cccc2ccccc12	x	2.8%	x	x	x

Assay outcomes deposited in PubChem by National Center for Advancing Translational Sciences (NCATS).
